Results as given in the supplement of paper PMC3334620.
In all, about 33,000 sequences were measured (“E-score (-0.5 to 0.5)”: median about -0.013, highest 2% from about 0.3 on). The full list was thinned out, with the highest values kept by preference.

What follows are sequences tested against T1, Msn1 (UniProt P22148) (assay: PBM E-score (8-mer binding enrichment) (E-score (-0.5 to 0.5)); higher = stronger / more preferred TF binding). Details: protein concentration: 200 nM; construct: GST-full length.
T1 sequence: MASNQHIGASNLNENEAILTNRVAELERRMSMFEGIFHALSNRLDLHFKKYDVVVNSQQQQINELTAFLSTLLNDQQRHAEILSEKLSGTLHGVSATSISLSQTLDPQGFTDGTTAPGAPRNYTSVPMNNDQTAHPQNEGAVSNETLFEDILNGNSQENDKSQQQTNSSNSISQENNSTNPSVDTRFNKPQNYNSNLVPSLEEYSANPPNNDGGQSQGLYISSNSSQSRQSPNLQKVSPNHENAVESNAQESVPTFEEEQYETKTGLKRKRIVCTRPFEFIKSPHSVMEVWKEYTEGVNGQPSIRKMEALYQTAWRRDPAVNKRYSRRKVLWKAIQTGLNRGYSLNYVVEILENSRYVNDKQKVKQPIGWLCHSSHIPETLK
Method: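 Universal 'all 10-mer' protein binding microarrays (Agilent AMADID 015681) probed with GST-tagged S. cerevisiae TFs (full-length or DBD) made by in vitro transcription/translation (PURExpress), about 100-200 nM. Bound TF was detected with fluorescent anti-GST. Each ungapped 8-mer (which stands for itself and its reverse complement) is scored by the PBM enrichment score (E-score), a modified Wilcoxon-Mann-Whitney statistic from -0.5 to +0.5, computed with the Universal PBM Analysis Suite. Scale: above 0.35 generally sequence-specific binding.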

Sequence	PBM E-score
GATGGAGC	-0.185
AAGAGACA	0.288
GCATTTTA	0.109
GAGTGGCC	-0.224
ATAGGCCA	-0.0607
ACACGACA	0.225
CTTCAGGC	-0.0893
CGGACTGA	0.0816
TACGGACA	0.44
GAGGACTC	-0.078
GCCCGCTA	-0.211
CCGAGACC	-0.0572
GTTCGAGA	0.11
CCACGTGG	-0.276
AAGTCACA	0.127
ATCCCGTC	-0.0856
GACATGGC	0.276
GCGCTAGC	-0.0831
AGACATTC	0.445
ACGTACAG	-0.0675
ATCCTAGA	-0.0654
ATGGACAA	0.485
ATTGTCGG	0.318
GCATTTAA	0.0963
ACACAATA	0.15

Sequence	PBM E-score
GACCCCCA	-0.377
ATAGTGGA	0.0789
GGTGGTAC	-0.152
GCGCGCGA	0.0948
ACCGGACG	-0.0239
GGTCGGTA	0.0288
CTGGGACA	0.444
AATGTGTC	0.3
CCAGGACA	0.469
ACCATGGG	-0.161
CCAATAGC	-0.0522
TGTCTTAA	0.375
ATAAATTA	0.343
ATTGTCTC	0.378
AGTATGTA	-0.0186
GCGTATCC	-0.037
AGACCCTG	-0.165
AAGGGACA	0.44
AATTCATC	-0.22
TAAAGTGA	0.0769
CATAGATA	0.126
ATGGGACA	0.429
ATTGCCGG	-0.0182
ACGACAGG	0.0905
GAGTAATC	-0.128

Sequence	PBM E-score
GCCCGCAA	-0.0655
AGGTCCGG	0.041
TGCGACAA	0.338
ACTTGTGC	-0.14
CTGTGAGA	0.00231
CGCAAACA	0.143
ATGAGTGA	0.12
ATTGGACA	0.445
TATTGAGA	0.208
AGCAGTTA	-0.0695
CCGCTCTA	0.0134
CATACAGG	-0.0332
GAAATACC	-0.0126
CAACAAAA	0.0735
GCCGACGC	0.0201
AGGACAGA	0.437
CAGGGACC	-0.273
CATTGTAC	0.0768
TGTACAAA	0.392
ACGGACAC	0.344
ACCGAATG	-0.0786
CCCTCGAA	-0.0781
CGGACGAC	-0.0607
CAATGTCG	0.323
GATAGACC	-0.0609

Sequence	PBM E-score
CCTCTCAG	-0.339
GCATGTAC	0.291
CAGAGAAG	-0.18
GATGGTCA	-0.0299
AATTAGTG	0.33
AGTGTCCC	0.375
ATGCAGAG	-0.253
AGAGTTAT	-0.0142
CGTTCGCC	-0.0525
ACAAATCG	0.276
ACCAGAGC	-0.124
ATTTCCAC	0.106
ACGACAAA	0.435
CCAAAGTA	-0.0844
CTGGTATC	-0.0417
AAAGATCC	-0.12
GGGAGCGA	-0.219
AGACAAAG	0.364
AATGGACG	0.185
TACCCGCA	-0.0605
AAGCAAGG	-0.0227
ACAAAGGT	0.218
ATTTAGAG	0.0544
AATGGAGC	-0.132
CACTACCG	-0.181

Sequence	PBM E-score
GGAGGAGA	-0.179
GTACAAAC	0.421
ATGGGATG	-0.177
ATGGTGGG	-0.316
ACATATCG	0.231
ACAAATGG	0.345
AGAGTATG	-0.143
ACATTGTG	0.207
GTGGTACA	0.13
GCAAGGAC	0.395
AGATGTTC	0.0457
AGCCAATA	-0.113
CAATTGTC	0.445
GAACAATA	0.144
CAGAATGC	-0.094
ACAAATAA	0.307
CATAAAGC	-0.057
AAATGTAT	0.28
CCATGTCA	0.164
GAAGGATA	-0.142
GAAGACAC	0.181
GTGTCCGA	0.37
AGAGGTCG	-0.105
CATGTCCA	0.463
CCCTATAC	-0.129

Sequence	PBM E-score
CGTCACAA	0.137
ATTACGCG	-0.059
GCGGCTCC	-0.285
GCTCCCTA	-0.334
CCTGATAG	-0.222
AAGGTCCG	-0.0417
AACCACAA	0.042
GGTCCGGA	0.216
GAGGACTA	0.0516
ACAAATCA	0.266
GTTGACAA	0.269
CGCTAGGA	-0.0538
ATTATAAA	0.17
CTTGGACA	0.44
GAGACCTC	-0.0881
CTGTGTCC	0.439
AAGCAAGT	0.00084
GACAAGTA	0.369
CTGAGACC	-0.18
AGAGACAA	0.375
GCAGGACA	0.47
AGGACAGC	0.078
GCACATAC	-0.162
ACGTACAA	0.234
ATCTTGAG	0.0323

Sequence	PBM E-score
ATCACAGC	0.053
GTCGGACA	0.427
ACTGCGGG	-0.124
AAATACCA	-0.0306
CGTATGTA	0.148
GACATATA	0.448
ACATATGA	0.311
GTCAGACA	0.323
GCTGCGCC	-0.192
ATGGGACC	0.00395
AAAGTCCC	0.344
AAGACAAT	0.409
ACGTCCGC	0.14
ATTTCGCA	0.201
AGTATGTG	0.0347
CTCGGACA	0.44
GTATGGAC	0.335
ATGGACAG	0.251
AACGAGTC	-0.0621
CCTTTTAC	0.0837
AGACAATG	0.295
CCAAAATC	0.0937
CACATCCC	-0.14
CCGGACAG	0.227
AATACATG	0.0057

Sequence	PBM E-score
TCACATAA	-0.0221
GGTACATA	0.341
ACTCGACC	-0.143
AGCACACG	-0.0792
GGAGGGCC	-0.273
AGTACATA	0.221
CAGAATAC	0.0673
GGAGCGAA	0.0407
TCGGACGA	0.199
ACATATGG	0.262
GAGAACTC	-0.162
AAAAATTC	0.182
CTACCAAA	-0.0795
ATGTACAC	0.268
AGTCTCAA	-0.0719
ATAAATTG	0.225
GACAAGAA	0.374
CAGGGACA	0.47
ACTTCGCT	-0.0222
ATTCGGAC	0.339
AGAGATCG	-0.0703
GCACAATA	-0.126
GCCCGGAA	0.0421
CAATGTGC	-0.121
TCGACACA	0.133

Sequence	PBM E-score
AGACAAGC	0.307
AACCTAAA	0.121
ATGGGCAA	0.0683
GTTACAAA	0.158
AGCCACTA	-0.0424
AGGACTAT	-0.131
GTAAGGAC	0.268
GATTGCTA	-0.0824
CAATTGTA	0.184
AGGGCCAT	-0.246
CAAATCAA	0.126
AGATCGCT	-0.0127
CGACAAGA	0.121
CATGCAGA	-0.0066
AAGTGTCC	0.366
CAGTGCTC	-0.259
GCAGGATA	-0.224
CTGAACTC	-0.0622
CTGTCCTC	0.197
